FBW7 act: human FBW7 E3 ligase activation, primary screen; AID 1259310; 650,000 compounds, 0.13% hits; normalized activity (activation), % at 26.1 µM; AlphaScreen FBW7–phospho-cyclin E peptide binding, activator screen; in the data active = normalized activity above about 1.9%;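 also: purified mutant Fbw7 with reduced substrate affinity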
MITF inh: human MITF inhibition, primary screen; 650,000 compounds, 0.91% hits; AlphaScreen MITF homodimerization, bead proximity signal; inhibition, % at 2.6 µM; O75030; AID 1259374; in the data active = inhibition above about 50%
Target sequence (O75030 whole entry, looked up): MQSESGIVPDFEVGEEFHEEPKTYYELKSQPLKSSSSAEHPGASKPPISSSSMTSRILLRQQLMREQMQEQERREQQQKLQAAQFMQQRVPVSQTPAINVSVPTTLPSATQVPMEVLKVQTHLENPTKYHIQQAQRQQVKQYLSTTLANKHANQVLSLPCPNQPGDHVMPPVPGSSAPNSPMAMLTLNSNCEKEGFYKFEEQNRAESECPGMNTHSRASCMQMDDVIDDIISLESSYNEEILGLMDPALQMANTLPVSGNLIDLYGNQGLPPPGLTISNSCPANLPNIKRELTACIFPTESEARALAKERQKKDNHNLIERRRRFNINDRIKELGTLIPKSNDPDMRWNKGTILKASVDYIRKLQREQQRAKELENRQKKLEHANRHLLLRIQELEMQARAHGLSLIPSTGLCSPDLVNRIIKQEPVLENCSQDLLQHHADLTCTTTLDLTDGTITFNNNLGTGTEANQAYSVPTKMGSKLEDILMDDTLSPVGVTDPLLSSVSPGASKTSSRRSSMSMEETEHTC
TEAD-YAP inh: TEAD-YAP interaction inhibition; HEK-TIYL cells, TEAD-Gal4/YAP UAS-luciferase luminescence; inhibition, % at 9.12 µM; 640,000 compounds, 1.4% hits; in the data active = inhibition above about 32%
GPR151 activ: activators of human GPR151; activation, % at 11.2 µM; PathHunter beta-arrestin GPR151 cells, luminescence; Q8TDV0; 650,000 compounds, 1% hits; in the data active = activation above about 4.9%
MITF inh conf: confirmation of human MITF inhibitors; shares compounds with MITF inh; AlphaScreen MITF homodimerization, biotin/His-MITF beads; inhibition, % at 2.6 µM; 4,700 compounds, 16% hits;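 active = inhibition above a cutoff derived from the DMSO control wells, cut at about 28% in these data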;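 also: inhibitors lower the bead chemiluminescence by keeping MITF from dimerizing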
AS interf DR: AlphaScreen optical interference, dose response counter-screen; 480 compounds, 6% hits; AlphaScreen optical interference counterscreen, cell-free; IC50, µM; shares compounds with MITF inh; call rule not given here
AS interf ctr: AlphaScreen optical interference, counter-screen; shares compounds with MITF inh; LysRS AlphaScreen counterscreen, signal interference, triplicate; inhibition, % at 2.6 µM; 4,700 compounds, 7.6% hits; AID 1259376;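 active = inhibition above a cutoff derived from the DMSO control wells, cut at about 30% in these data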
Each line names hits and unclear results; the compound was inactive in the other large screens (follow-up assays come after a bar, where shown); ! = a repeat was not active. In the library only some 3.4% were active in any assay of this set; here they are far more common.

COc1ccc(OC)c(CN(C)CCc2ccccn2)c1	none
O=C(CCNC(=O)c1ccc(Br)o1)NCC1CCCO1 (stereo not given)	none
CC(C)(c1ccccc1)c1ccc(OCC(O)CNC2CCS(=O)(=O)C2)cc1 (stereo not given)	MITF inh 76.6 | MITF inh conf inactive | AS interf ctr inactive
Cn1c(Nc2nc(NCCc3ccc(O)cc3)c3ncn(-c4ccccc4)c3n2)nc2ccccc21	none
CC1CCCN(C(=O)C2CCN(Cc3cccc(Cl)c3)CC2)C1 (stereo not given)	MITF inh 57 | MITF inh conf inactive | AS interf ctr inactive
CC(C)n1nc(-c2cc3c(Cl)cccc3[nH]2)c2c(N)ncnc21	none (no result: FBW7 act, MITF inh, TEAD-YAP inh)
COCCCN1C(=O)c2[nH]nc(-c3ccccc3O)c2C1c1cccc(O)c1 (stereo not given)	none
O=C(CC(C(=O)N1CCc2ccccc21)n1ccnc1)NC1CCCC1 (stereo not given)	none
Cc1ccc(-c2c(Nc3ccc(C)c(F)c3)c(=O)c2=O)cc1	none
CN1CCCN(Cc2coc3c(Cl)cc(Cl)cc3c2=O)CC1	MITF inh 55 | MITF inh conf inactive | AS interf ctr inactive
Cc1nc2ccccc2n1CC1CCN(C(=O)CN2C(=O)CCC2=O)CC1	MITF inh 64.8 | MITF inh conf inactive | AS interf ctr inactive
COc1cccc(-c2nnc(NC(=O)c3ccc(Cl)cc3Cl)o2)c1	none
COc1ccc(S(=O)(=O)N2CCC(N3CCOCC3)CC2)cc1	MITF inh 54 | MITF inh conf inactive | AS interf ctr inactive
O=C1CCCN1CCn1cnc2c(NCc3nc4ccccc4[nH]3)nc(Nc3ccncn3)nc21	none
Clc1cccc(CN2CCN(Cc3cccnc3)CC2)c1	MITF inh 85 | MITF inh conf inactive | AS interf ctr inactive
CCOc1ccccc1CN1CCN(Cc2ccc3c(c2)OCO3)CC1	MITF inh 52.5 | MITF inh conf inactive | AS interf ctr inactive
COc1cc(CN2CCN(Cc3cccc(Cl)c3)CC2)cc(OC)c1	MITF inh 73.5 | MITF inh conf inactive | AS interf ctr inactive
CC(=O)Nc1ccc(NC(=O)CSc2ccc(-c3ccccn3)nn2)cc1	MITF inh 83 | MITF inh conf 83 | AS interf ctr 100
CCOc1ccccc1CN1CCCC(C(=O)N2CCCCCC2)C1 (stereo not given)	MITF inh 70 | MITF inh conf inactive | AS interf ctr inactive
COC(=O)CSc1nnc(-c2ccco2)n1Cc1ccco1	MITF inh 76 | MITF inh conf 58 | AS interf DR inactive | AS interf ctr inactive
Cc1cc(C)nc(Nc2ccc([N+](=O)[O-])cc2)n1	MITF inh 69 | MITF inh conf inactive | AS interf ctr inactive
COc1ccc2ccccc2c1CN1CCN(C(=O)c2ccncc2)CC1	MITF inh 65 | MITF inh conf inactive | AS interf ctr inactive
Cc1ccc(C(=O)Oc2coc(CSc3nc(C)cc(C)n3)cc2=O)cc1	MITF inh 55 | MITF inh conf inactive | AS interf ctr inactive
COc1ccc(CN2CCN(CC3CC=CCC3)CC2)c(OC)c1OC (stereo not given)	MITF inh 65.6 | MITF inh conf inactive | AS interf ctr inactive
COc1cc(CN2CCN(Cc3ccc(Cl)cc3)CC2)cc(OC)c1OC	MITF inh 78 | MITF inh conf inactive | AS interf ctr inactive
CC(C)[C@H]1NC(=O)[C@H]2CN(C(=O)NC3CCCCC3)CCN2C1=O	MITF inh 75.9 | MITF inh conf 71.7 | AS interf DR inactive | AS interf ctr inactive
CC(C)(C)c1cc(Cl)ccc1OCCN1CCNCC1	MITF inh 58.7 | MITF inh conf inactive | AS interf ctr inactive
N#Cc1c(N)n(CCc2ccccc2)c(=O)c2cccnc12	none
Cc1cc2c(cc1S(=O)(=O)C(C)CC(=O)NCc1ccc(Cl)cc1)OCC(=O)N2 (stereo not given)	none
O=C(O)c1ccc(CNC(=O)c2cocc2C(=O)O)o1	MITF inh 55 | MITF inh conf 38 | AS interf DR inactive | AS interf ctr inactive
OCc1cccc(-c2cnn3c(NCCCN4CCOCC4)ccnc23)c1	none
Cc1ncn(-c2ccc(Nc3ncc4cccc(-c5cccc6c5ccn6C)c4n3)cc2)n1	none
CC(C)(C)C(=O)COC(=O)[C@@H]1CC(O)CN1S(=O)(=O)c1ccc(F)cc1 (stereo not given in full)	MITF inh 60 | MITF inh conf inactive | AS interf ctr inactive
CN(C)C(CNCC(=O)NC(=O)Nc1ccc2c(c1)OCCO2)c1ccccc1 (stereo not given)	MITF inh 79, TEAD-YAP inh 55 | MITF inh conf inactive | AS interf ctr inactive
CC(C)C/C=N/NC(=O)c1ccc2c(c1)NC(=O)C(C)(C)O2	MITF inh 59.6 | MITF inh conf inactive | AS interf ctr inactive
CCC(C)(C)n1nnnc1CN(Cc1ccccc1)Cc1cccs1	MITF inh 76 | MITF inh conf inactive | AS interf ctr inactive
CC(=O)Nc1ccc(Nc2ncnc3nc(N4CCc5ccccc5C4)[nH]c23)cc1	none
COc1cccc(C(=O)N[C@H]2C[C@H]3C(=O)N[C@H](C)C(=O)N3C2)c1	MITF inh 66 | MITF inh conf inactive | AS interf ctr inactive
O=C(c1cnn(-c2ccccc2)n1)N1CCC(Cn2cnc3ccccc32)CC1	MITF inh 58 | MITF inh conf inactive | AS interf ctr inactive
CC(C)c1onc(C(=O)Nc2sc3c(c2C#N)CCCC3)c1[N+](=O)[O-]	none
CN(C)CC(C)(C)CNCC(=O)Nc1ccc(OC(F)(F)F)cc1	MITF inh 55.2 | MITF inh conf inactive | AS interf ctr inactive
CC(C)C(C)NC(=O)CSc1nnc(NCc2ccccc2)s1 (stereo not given)	MITF inh 53 | MITF inh conf inactive | AS interf ctr inactive
CCOc1cc(/C=C2/C(=N)N3C(c4ccccc4)=CSC3=NC2=O)ccc1OCCOc1cc(C)ccc1C	none
c1ccc(C2CCC(NCCc3ccccn3)CC2)cc1 (stereo not given)	MITF inh 59 | MITF inh conf inactive | AS interf ctr inactive
COc1cccc(C(=O)N2CCN(C3CCN(Cc4ccccc4)CC3)CC2)c1	MITF inh 54 | MITF inh conf inactive | AS interf ctr inactive
O=C(NCCO)c1ccc(-c2cnc3[nH]c(=O)n(C4CCOCC4)c3n2)cc1	none
COc1cc(C2CC(=O)c3c(ccc4ccccc34)N2)ccc1OCc1ccccc1 (stereo not given)	none
O=C(Cn1ccccc1=S)c1ccccc1	MITF inh 62.6 | MITF inh conf inactive | AS interf ctr inactive
O=C(Nc1ccc(N2CCOCC2)cc1)c1ccnc(Nc2ncccn2)c1	MITF inh 59 | MITF inh conf 84 | AS interf DR inactive | AS interf ctr inactive
O=[N+]([O-])c1ccccc1CN1CCN(C2CCCCC2)CC1	MITF inh 63.6 | MITF inh conf inactive | AS interf ctr inactive
CCS(=O)(=O)N1CCN(Cc2cc(OC)c(OC)c(OC)c2)CC1	MITF inh 51.8 | MITF inh conf inactive | AS interf ctr inactive
CCCCC1CCC(c2nc(Cc3ccccc3)no2)CC1 (stereo not given)	none
C=CCc1cccc(/C=N/NC(=O)c2ccccc2OC)c1O	none

From PubChem
